The source made the active and inactive calls. The rule behind the calls is not given here.
Test: suppressors of polyglutamine aggregation in yeast, 75Q-TubH (AID 1616)
Conditions: S. cerevisiae 75Q-TubH polyglutamine aggregation suppression; stronger effect = higher value

| Structure (SMILES) | aggregation suppression score |
| --- | --- |
| Oc1c(Br)cc(Br)c2cccnc12 | -0.0132 |
| Cc1c(N(C)CS(=O)(=O)O)c(=O)n(-c2ccccc2)n1C | 1.09 |
| CCC(=O)O[C@H]1[C@H](O[C@@H]2[C@@H](C)[C@H](O[C@H]3C[C@@](C)(OC)[C@@H](O)[C@H](C)O3)[C@@H](C)C(=O)O[C@H](CC)[C@@](C)(O)[C@H](O)[C@@H](C)C(=O)[C@H](C)C[C@@]2(C)O)O[C@H](C)C[C@@H]1N(C)C | -0.59 |
| c1ccc(CN(CC2=NCCN2)c2ccccc2)cc1 | 1.29 |
| Cc1cc(CC(=O)O)n(C)c1C(=O)c1ccc(Cl)cc1 | 0.565 |
| CCN(CCCCOC(=O)c1ccc(OC)c(OC)c1)C(C)Cc1ccc(OC)cc1 (stereo unspecified) | 1.35 |
| OCC(O)CN1CCN(c2ccccc2)CC1 (stereo unspecified) | 1.04 |
| COc1c2occc2c(OC)c2c(=O)cc(C)oc12 | 0.597 |
| COc1cc(C(=O)NCc2ccc(OCCN(C)C)cc2)cc(OC)c1OC | 0.824 |
| COc1cc(NS(=O)(=O)c2ccc(N)cc2)ncn1 | 1.2 |
| Nc1ccc(S(N)(=O)=O)cc1 | 1.25 |
| CC(C)(Sc1cc(C(C)(C)C)c(O)c(C(C)(C)C)c1)Sc1cc(C(C)(C)C)c(O)c(C(C)(C)C)c1 | 0.634 |
| NS(=O)(=O)c1cc2c(cc1Cl)NC(CSCc1ccccc1)=NS2(=O)=O | 1.51 |
| O=C(O)c1ccccc1OP(=O)(O)O | 0.8 |
| O=C(O)c1ccccc1C(=O)Nc1ccc(S(=O)(=O)Nc2nccs2)cc1 | 1.17 |
| C=CCSCC1Nc2cc(Cl)c(S(N)(=O)=O)cc2S(=O)(=O)N1 (stereo unspecified) | 0.983 |
| CS(=O)(=O)c1ccc([C@@H](O)[C@@H](CO)NC(=O)C(Cl)Cl)cc1 | 0.726 |
| Cc1cc(=O)n(-c2ccccc2)n1C | 1.35 |
| CCN(CC)C(=O)N1CCN(C)CC1 | 1.44 |

| Structure (SMILES) | aggregation suppression score |
| --- | --- |
| CN1CCC(OC(c2ccccc2)c2ccccc2)CC1 | 1.27 |
| CCOc1ccc(NC(C)=O)cc1 | 0.296 |
| Nc1ccc(S(=O)(=O)NC(=O)c2ccccc2)cc1 | 1.16 |
| CCN(CC)CCOC(=O)C(Cc1cccc2ccccc12)CC1CCCO1 (stereo unspecified) | 1.03 |
| Cc1cc(-c2ccccc2)nnc1NCCN1CCOCC1 | 1.11 |
| CN(Cc1cc(Br)cc(Br)c1N)C1CCCCC1 | 1.07 |
| COc1cc(NS(=O)(=O)c2ccc(N)cc2)nc(OC)n1 | 1.32 |
| CCN1CCCC(OC(=O)C(c2ccccc2)c2ccccc2)C1 (stereo unspecified) | 1.15 |
| O=C1OC(c2ccc(O)cc2)(c2ccc(O)cc2)c2ccccc21 | 1.31 |
| C[N+]12CCC(CC1)C(OC(=O)C(O)(c1ccccc1)c1ccccc1)C2 (stereo unspecified) | 1.21 |
| CC(=O)Oc1ccc(C(c2ccc(OC(C)=O)cc2)c2ccccn2)cc1 | 1.23 |
| NS(=O)(=O)c1cc(C(=O)O)c(NCc2ccco2)cc1Cl | 0.957 |
| CCCCCCc1ccc(O)cc1O | -0.0012 |
| COc1ccc2cc3[n+](cc2c1OC)CCc1cc2c(cc1-3)OCO2 | 0.27 |
| O=C(O)c1ccccc1Nc1cccc(C(F)(F)F)c1 | -0.092 |
| C=C1c2cccc(O)c2C(O)=C2C(=O)[C@]3(O)C(O)=C(C(N)=O)C(=O)[C@@H](N(C)C)[C@@H]3[C@@H](O)[C@H]12 | 0.29 |
| CCOc1ccc(Cc2nccc3cc(OCC)c(OCC)cc23)cc1OCC | 1.07 |
| Cc1cc(NC(=O)C2=C(O)c3ccccc3S(=O)(=O)N2C)no1 | -0.565 |
| Cc1ncc([N+](=O)[O-])n1CCO | 0.969 |

Test: hESC survival regulators, cell-based (AID 493140);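 note: cells exposed to compounds for four days before counting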
Conditions: human embryonic stem cell survival screen; stronger effect = higher value

| Structure (SMILES) | survival |
| --- | --- |
| Cc1c(N(C)CS(=O)(=O)O)c(=O)n(-c2ccccc2)n1C | 3.25 (inactive) |
| c1ccc(CN(CC2=NCCN2)c2ccccc2)cc1 | 15 (inactive) |
| Cc1cc(CC(=O)O)n(C)c1C(=O)c1ccc(Cl)cc1 | 3.5 (inactive) |
| CCN(CCCCOC(=O)c1ccc(OC)c(OC)c1)C(C)Cc1ccc(OC)cc1 (stereo unspecified) | 13.9 (inactive) |
| OCC(O)CN1CCN(c2ccccc2)CC1 (stereo unspecified) | 19.2 (inactive) |
| COc1c2occc2c(OC)c2c(=O)cc(C)oc12 | 22.1 (inactive) |
| COc1cc(C(=O)NCc2ccc(OCCN(C)C)cc2)cc(OC)c1OC | 15.8 (inactive) |
| COc1cc(NS(=O)(=O)c2ccc(N)cc2)ncn1 | 3.67 (inactive) |
| Nc1ccc(S(N)(=O)=O)cc1 | 5.08 (inactive) |
| CC(C)(Sc1cc(C(C)(C)C)c(O)c(C(C)(C)C)c1)Sc1cc(C(C)(C)C)c(O)c(C(C)(C)C)c1 | 7.33 (inactive) |
| NS(=O)(=O)c1cc2c(cc1Cl)NC(CSCc1ccccc1)=NS2(=O)=O | 3.08 (inactive) |
| O=C(O)c1ccccc1OP(=O)(O)O | 6.17 (inactive) |
| O=C(O)c1ccccc1C(=O)Nc1ccc(S(=O)(=O)Nc2nccs2)cc1 | 11.2 (inactive) |
| C=CCSCC1Nc2cc(Cl)c(S(N)(=O)=O)cc2S(=O)(=O)N1 (stereo unspecified) | 6.42 (inactive) |
| CS(=O)(=O)c1ccc([C@@H](O)[C@@H](CO)NC(=O)C(Cl)Cl)cc1 | 14.4 (inactive) |
| Cc1cc(=O)n(-c2ccccc2)n1C | 27 (inactive) |
| CCN(CC)C(=O)N1CCN(C)CC1 | 18.8 (inactive) |

| Structure (SMILES) | survival |
| --- | --- |
| CN1CCC(OC(c2ccccc2)c2ccccc2)CC1 | 4.58 (inactive) |
| CCOc1ccc(NC(C)=O)cc1 | 8.75 (inactive) |
| Nc1ccc(S(=O)(=O)NC(=O)c2ccccc2)cc1 | 3 (inactive) |
| CCN(CC)CCOC(=O)C(Cc1cccc2ccccc12)CC1CCCO1 (stereo unspecified) | 5.33 (inactive) |
| Cc1cc(-c2ccccc2)nnc1NCCN1CCOCC1 | 17.2 (inactive) |
| COc1cc(NS(=O)(=O)c2ccc(N)cc2)nc(OC)n1 | 3.33 (inactive) |
| CCN1CCCC(OC(=O)C(c2ccccc2)c2ccccc2)C1 (stereo unspecified) | 12 (inactive) |
| C[N+]12CCC(CC1)C(OC(=O)C(O)(c1ccccc1)c1ccccc1)C2 (stereo unspecified) | 4.17 (inactive) |
| CC(=O)Oc1ccc(C(c2ccc(OC(C)=O)cc2)c2ccccn2)cc1 | 9.25 (inactive) |
| NS(=O)(=O)c1cc(C(=O)O)c(NCc2ccco2)cc1Cl | 10.1 (inactive) |
| COc1ccc2cc3[n+](cc2c1OC)CCc1cc2c(cc1-3)OCO2 | 0.5 (inactive) |
| O=C(O)c1ccccc1Nc1cccc(C(F)(F)F)c1 | 25.2 (inactive) |
| C=C1c2cccc(O)c2C(O)=C2C(=O)[C@]3(O)C(O)=C(C(N)=O)C(=O)[C@@H](N(C)C)[C@@H]3[C@@H](O)[C@H]12 | 4.33 (inactive) |
| CCOc1ccc(Cc2nccc3cc(OCC)c(OCC)cc23)cc1OCC | 5.17 (inactive) |
| Cc1cc(NC(=O)C2=C(O)c3ccccc3S(=O)(=O)N2C)no1 | 12.4 (inactive) |
| Cc1ncc([N+](=O)[O-])n1CCO | 10.8 (inactive) |

Reference: PubChem BioAssay
